IL-1B inflam inh – inflammasome signaling inhibition, IL-1 beta readout. activity change, % at 57.5 µM. actives 4.7% (n = 360,000). AID 743279. THP-1 LPS/ATP IL-1B secretion, AlphaLISA, 16 h; stronger effect = lower value; in the data active = activity change below about -50%; inconclusive = mostly about -30% to -49%
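THP-1 cells pretreated 1 hr with compounds (up to 57.5 uM final), then stimulated with LPS (250 ng/mL final) plus ATP (1.25 mM final); secreted IL-1B measured by AlphaLISA after 16 hr, decreased signal indicating inhibition.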
DT40 TDP1 CPT – growth inhibition of DT40 Tdp1-/-;hTDP1 cells with camptothecin (screen for TDP1 inhibitors); actives 12% (n = 420,000); chicken DT40 Tdp1-/-;hTDP1 cells + 20 nM CPT, ATP luminescence, 48 h; Potency, µM (titrated, usually from 46.2 µM), for inactives: at the highest dose activity change, negative = growth inhibition, actives largely listed as inhibitors; AID 686979; also: potency is read from the fitted curve at half-maximal effect; nearly all actives have a fitted effect of over 55% in size
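Cell growth measured by CellTiter-Glo luminescence after a minimum 48 h, 37 C compound exposure with 20 nM CPT in Tdp1-knockout DT40 cells stably expressing hTDP1, seeded 400/well; qHTS titration format.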
HT1080-NT tox – kills 2HG-producing HT-1080-NT fibrosarcoma cells; HT-1080-NT fibrosarcoma viability, CellTiter-Glo ATP luminescence, 48 h; actives 1.6% (n = 360,000); Potency, µM (doses to about 46.1 µM), for inactives: at the highest dose activity, negative = less viability, hits mostly cytotoxic;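 also: NT is the 2HG producing partner of a matched IDH1 knockdown line; potency is read from the fitted curve at half-maximal effect; 0% = DMSO-treated cells and -100% = media-only wells without cells; nearly all actives have a fitted effect of over 55% in size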
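HT-1080-NT; 750 cells/well; 5% FBS RPMI; 48 h compound, 37 degrees C; CellTiter-Glo luminescence; curve fitting and curve-class assignment.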
HT1080 IDH1KD tx – HT-1080 IDH1 knockdown cell toxicity (counter line); HT-1080 IDH1 knockdown viability, ATP luminescence, 48 h; Potency, µM (highest dose often 46.1 µM), inactives show at the top dose activity, negative = toxicity, most hits filed as cytotoxic; actives 2% (n = 360,000);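 also: potency is read from the fitted curve at half-maximal effect; 0% = DMSO wells and -100% = cell-free medium wells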
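After a 2 h attachment period, IDH1KD HT-1080 cells took pin-transferred compound for 48 h at 37 °C; ATP-based luminescence after 10 min room-temperature reagent incubation reported viability.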
TDP1 cell noCPT – qHTS for Inhibitors of human tyrosyl-DNA phosphodiesterase 1 (TDP1): qHTS in cells in absence of CPT | DT40 Tdp1-/- hTDP1 cells, no CPT, ATP luminescence, 48 h | Potency, µM (highest dose often 46.2 µM), for the others: top-dose activity change, negative = growth inhibition, hits mostly inhibitors | actives 15% (n = 420,000); also: potency is read from the fitted curve at half-maximal effect; nearly all actives have a fitted effect of over 55% in size
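Seeded 400 DT40-hTDP1 cells/well (vehicle DMSO, no 20 nM CPT); pinned compounds; ≥48 hr at 37 °C; CellTiter-Glo luminescence as viability measure.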
12-LOX inh – inhibitors of human 12S-lipoxygenase ALOX12 | purified 12hLO, xylenol orange hydroperoxide absorbance | Potency, µM (series often up to 108 µM), inactives show at the highest dose activity change, negative = inhibition, usual class: inhibitors | actives 1.1% (n = 580,000); also: potency is read from the fitted curve at half-maximal effect
Target sequence (P18054 whole entry, looked up): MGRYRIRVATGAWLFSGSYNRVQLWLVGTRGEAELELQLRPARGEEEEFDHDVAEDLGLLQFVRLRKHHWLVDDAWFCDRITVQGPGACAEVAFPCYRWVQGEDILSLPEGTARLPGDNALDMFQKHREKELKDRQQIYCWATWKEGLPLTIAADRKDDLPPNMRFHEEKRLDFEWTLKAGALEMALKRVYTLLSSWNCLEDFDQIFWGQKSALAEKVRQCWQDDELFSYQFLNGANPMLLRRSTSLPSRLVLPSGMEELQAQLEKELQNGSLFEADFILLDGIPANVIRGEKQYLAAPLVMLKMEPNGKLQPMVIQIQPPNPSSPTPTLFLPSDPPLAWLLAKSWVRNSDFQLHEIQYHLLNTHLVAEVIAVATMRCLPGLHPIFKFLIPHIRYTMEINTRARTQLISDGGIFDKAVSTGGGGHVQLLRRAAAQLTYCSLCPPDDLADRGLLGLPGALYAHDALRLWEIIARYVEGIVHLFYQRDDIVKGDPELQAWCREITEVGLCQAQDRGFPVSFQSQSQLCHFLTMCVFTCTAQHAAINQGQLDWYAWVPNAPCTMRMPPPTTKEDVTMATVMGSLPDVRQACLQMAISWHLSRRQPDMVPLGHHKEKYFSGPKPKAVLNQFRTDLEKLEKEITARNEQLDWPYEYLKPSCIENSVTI
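Hydroperoxide product was detected by ferrous iron/xylenol orange as the 573 to 405 nm absorbance ratio. Arachidonic acid at 40 uM (final) was turned over for 30 min at room temperature by 150 nM human 12hLO, pH 7.0 Hepes buffer, after 15 min compound preincubation.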
Active calls of the source: *; ? = inconclusive; · = no result given; [ ] = another dose, or the depositor's remark. Only a selection was taken, and hits are over-represented in it overall. Unless noted, calls follow the shape of the dose curve; as a rule, active = well fitted curve in the direction sought with a large enough effect; inconclusive = small, poorly fitted or top-dose-only effect, or another doubt; inactive = no such curve, though single readings can be large; an effect the other way counts as inactive or inconclusive. Unless noted, % is scaled to controls: 0 for no effect and ±100 for the full control effect.

SMILES | IL-1B inflam inh | DT40 TDP1 CPT | HT1080-NT tox | HT1080 IDH1KD tx | TDP1 cell noCPT | 12-LOX inh
CCOC(=O)c1cnc2ccc(Cl)cc2c1N1CCN(C)CC1 | -24.8 | ? | -18.0% | -1.7%[9.24 µM] | -28.5% | -20.0%
COc1ccc(Cl)cc1C(=O)Nc1ccccc1N1CCCCC1 | 33.0 | 18.4µM* | -9.0% | -0.1% | 29.1µM* | 289.3%
COc1cc(NC(=O)CSc2nc3[nH]ncc3c(=O)n2-c2ccccc2C)cc(OC)c1OC | 1.4 | ? | -7.5% | -16.0% | ? | -3.9%
COc1ccc(N(C(=O)c2ccco2)C(C(=O)NC2CCCCC2)c2ccccc2)cc1 (stereo unspecified) | 1.4 | 16.4µM* | 2.1% | -0.5% | 25.9µM* | 10.5%
O=C(NC1CCCc2ccccc21)c1cnn2c1NC(=C1CC1)C=C2C(F)F (stereo unspecified) | · | 11.2µM* | -25.2% | -20.3% | 20µM* | ·
CCCN(Cc1nnc(-c2ccccc2Cl)o1)C(=O)c1cc(S(=O)(=O)N(C)C)ccc1Cl | · | · | · | · | · | -0.6%
COc1ccc(CCN(C)c2ccc(S(=O)(=O)N3CCCC3)cc2[N+](=O)[O-])cc1OC | -14.8 | 16.4µM* | -6.9% | -16.1% | 11.6µM* | 10.2%
O=C(Nc1ccc(N2CCOCC2)c(Cl)c1)c1cccc2ccccc12 | · | · | · | · | · | 15.6%
N#CC1C=Cc2c(ccc3ccccc23)N1C(=O)c1ccccc1 (stereo unspecified) | -66.2* | 0.581µM* | 1.84µM* | ? | 0.92µM* | -20.0%
C(=N\Nc1ncnc2ccccc12)/c1ccccc1 | 48.7 | 3.66µM* | 23.1µM* | ? | 4.61µM* | 0.0%
Cc1cc(C)nc(Nc2n[nH]c(COc3cccc4ccccc34)n2)n1 | 2.7 | 2.91µM* | 3.2% | 0.9% | 3.26µM* | 16.5%
COc1ccc2c(c1)CCC(C)N2C(=O)C(=O)c1c[nH]c2ccccc12 (stereo unspecified) | 82.7 | 20.6µM* | ? | 3.1% | ? | 1.3%
CC(=O)Nc1cc(-c2ccc(C(=O)N3CCOCC3)cc2)cn2c(-c3cccc(C(C)=O)c3)cnc12 | ? | ? | -23.0% | -15.9% | 14.6µM* | -11.5%
CCNC(=S)N/N=C/c1ccc(OCC(=O)Nc2ccc(C)cc2)cc1 | 14.2 | ? | 5.62µM* | 10µM* | -30.0% | 0.0%
O=S(=O)(c1ccccc1)c1nc(-c2ccccc2Cl)oc1NCCCN1CCOCC1 | -66.9* | ? | -16.2% | -33.4% | 23.1µM* | -13.7%
CCN(CC)C(=O)CSc1nc2cc3c(cc2c(=O)n1CCCCCC(=O)NCCc1ccc(OC)c(OC)c1)OCO3 | · | 14.6µM* | · | · | 14.6µM* | -17.2%
CC1(C)N=C(N)N=C(N)N1CCCCc1ccccc1 | 10.1 | 2.06µM* | ? | 0.146µM* | 0.517µM* | -9.5%
Cc1ccc(NC(=O)c2oc3ccccc3c2NC(=O)Cc2ccccc2)cc1 | · | 16.4µM* | · | · | ? | 0.0%
O=C(Cn1cc2c(n1)CCCC2)N1CCOCC1 | 42.6 | -10.6% | 3.7% | 1.1% | 3.2% | 422.7%
COc1ccc(-n2nc(C(=O)NCC(=O)N3CCC(C)CC3)c3ccccc3c2=O)cc1Cl | -5.7 | ? | -4.9% | -7.4% | ? | -11.6%
O=C(Nc1nnc(S(=O)(=O)N2CCCC2)s1)c1ccccc1F | -58.9* | -6.2% | -1.7% | 0.7% | ? | 7.3%
CC1(C(=O)NCc2ccccc2Br)CCN1Cc1c(F)cccc1F (stereo unspecified) | -21.0 | ? | -12.6% | -17.5% | ? | -9.9%
